Assay results reported in ChEMBL document CHEMBL4513216, “Probing the Open Global Health Chemical Diversity Library for Multistage-Active Starting Points for Next-Generation Antimalarials” (ACS Infect Dis, 2020).
About 8,600 (12%) of roughly 69,000 compounds showed an effect of 50% or more. The list comes from a sample in which strong results are over-represented; it also holds similar structures and randomly drawn compounds.

system: Plasmodium berghei; assay: Screen against P. berghei liver stage (PbLuc), transformed with Luciferase, at 10uM; assay type: functional, HepG2; settings: tested at 10 uM

SMILES	INHIBITION [%]
Cn1cncc1-c1nnc([C@H]2CCN(CC(C)(C)C)C2)o1	57.4
Cc1nn(-c2ncnc3[nH]cnc23)c2c1C(C(C)(C)C)CC(=O)N2 (stereo unspecified)	-4.35
Cc1ccc(CN2CC(C(=O)Nc3ccccc3)C3(CCOCC3)C2)s1 (stereo unspecified)	45.8
Cc1nc(CSCCC(=O)NCC(=O)NC(C)C)cs1	29.4
CN(C)c1cccc(C(=O)N2CCCSCC2CN2CCCC2)c1 (stereo unspecified)	11
CC(C)N(C)Cc1cnc2n1CCN(C(=O)NC1CCCC1)C2	34.1
CN(CCc1cccc2ccccc12)Cc1nc(N)nc(N(C)C)n1	90.3
CN(Cc1cccs1)C(=O)CN1C(=O)c2cc(Cl)c(Cl)cc2C1=O	14.8
Cn1ccnc1C(=O)N1C[C@@H]2CCN(c3cnccn3)C[C@@H]2C1	31.2
NCC1CN(c2nc(-c3cccnc3)nc3c2CCNCC3)CCO1 (stereo unspecified)	7.43
CN1CCC2(CCN(c3ncc(F)cn3)CC2)C1=O	30.5
CN1CCOCC2(CCCN(C(=O)c3cnccn3)C2)C1 (stereo unspecified)	18.3
CCOc1cc(C=Cc2ncc(C(=O)NC)s2)ccc1OC	72.2
CCS(=O)(=O)N1CCc2nc(N3CCOCC3)nc(N(C)C)c2CC1	55.6
CCn1cnnc1CCNS(=O)(=O)N1CCCC1c1ccco1 (stereo unspecified)	27.7
N#Cc1ccc(C(=O)N2CCC(c3ncc[nH]3)CC2)cn1	51.2
COC1CN(C(=O)CC2CCCC2)CCC(=O)N(C)c2ccccc21 (stereo unspecified)	11.6
CC(C)CN1CC2(CCN(C(=O)C(O)c3ccccc3Cl)CC2)CC1=O (stereo unspecified)	6.88

SMILES	INHIBITION [%]
Cc1cccc(C(=O)N2CCC[C@]3(C[C@@H](OCC4CC4)CO3)C2)n1	52
O=C(NCC1CCOCC1)[C@H]1C[C@@H]2CCN(Cc3ccccc3)C[C@H]2O1	32.2
Cc1nccn1C1CCCN(C(=O)c2cnn(C)c2C2CC2)C1 (stereo unspecified)	-3.58
O=C1CCCN1C1CCCN(CCn2cc(Cl)cn2)C1 (stereo unspecified)	-63.5
c1cncc(CN2CC[C@@H]3O[C@H](COCCN4CCCC4)CC[C@@H]32)c1	-51
Cn1cc(C(=O)N2CCCC(c3cc(O)n(C)n3)C2)cn1 (stereo unspecified)	19.6
CC(C)Nc1nc(O)cc(C2CC(=O)N(Cc3ccccc3)C2)n1 (stereo unspecified)	18.3
Cc1ccc(OC2(C(=O)NC(C)Cc3ccsc3)CCNCC2)cc1 (stereo unspecified)	-8.75
COCCNC(=O)c1cnc(N(C)C)nc1C	14.2
Cc1cc(CN2CC[C@H]3C[C@H](C)O[C@@H]3C2)no1	34.1
COc1ccc(OC)c(C2CCN(C(=O)C3CCN(C(C)C)CC3)C2)c1 (stereo unspecified)	53.3
CC(C(=O)NCc1ccc(N2CCCCC2)nc1)n1cncn1 (stereo unspecified)	7.12
O=C(Nc1ccc(-n2cccn2)cc1)N1CCC(O)C1 (stereo unspecified)	42.3
CC1CCN(C[C@H]2CN3CC[C@H]2C[C@@H]3CNC(=O)Nc2ccsc2)CC1	77.7
Cc1ccc(CNC2CCCc3c2cnn3C)s1 (stereo unspecified)	-10.8
CCc1nc(CN(C)CC(=O)N(C)C2CC2)cs1	42.6
CCOc1ccccc1C(CC(=O)Nc1ncc(C)s1)NC(C)=O (stereo unspecified)	39.3
CCS(=O)(=O)NCCCNCc1c(C)nn(C)c1N(C)C	23.25
